Cav32 inh: blocks human Cav3.2 T-type calcium channel. O95180. Cav3.2-expressing cells, Fluo-4 calcium fluorescence FDSS; active compounds read low. AID 449739. B-score at 10 µM. 4% of 100,000 active;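 active = single-dose well whose peak fluorescence ratio is a statistical outlier from its plate by either plate-standardised score or position-corrected B-score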
CYP2C9 activ: CYP2C9 (human) activation; P11712; recombinant CYP2C9, luciferin-H conversion, luminescence; active compounds read high; factor 1 = untreated enzyme, 0 = blocked; activation factor at 5 µM; 1.4% of 96,000 active; AID 1024;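 active = activation factor of 2 or more for CYP2C9 at a 5 µM dose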;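 also: 0 = sulfaphenazole-blocked wells and 1 = vehicle-only wells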
Target sequence (P11712 whole entry, looked up): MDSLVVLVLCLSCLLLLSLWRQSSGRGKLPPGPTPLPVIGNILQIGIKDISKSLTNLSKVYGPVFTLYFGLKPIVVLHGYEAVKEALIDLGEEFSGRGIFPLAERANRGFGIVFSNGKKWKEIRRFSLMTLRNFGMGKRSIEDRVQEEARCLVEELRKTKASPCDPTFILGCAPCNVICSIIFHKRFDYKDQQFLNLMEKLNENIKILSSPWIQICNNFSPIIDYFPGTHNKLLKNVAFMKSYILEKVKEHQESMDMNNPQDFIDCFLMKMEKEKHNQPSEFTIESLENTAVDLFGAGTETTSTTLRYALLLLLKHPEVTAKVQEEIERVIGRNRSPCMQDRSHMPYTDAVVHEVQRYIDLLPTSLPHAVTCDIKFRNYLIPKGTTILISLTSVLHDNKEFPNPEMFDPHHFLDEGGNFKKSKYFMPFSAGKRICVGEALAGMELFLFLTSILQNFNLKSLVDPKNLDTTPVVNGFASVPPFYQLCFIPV
CYP2C9 inhib: blocks human cytochrome P450 2C9. 20% of 96,000 active. CYP2C9 Supersomes, luciferin-H conversion, luminescence. AID 777. inhibition, % at 5 µM;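 active = blocking of liver enzyme CYP2C9 beyond about 50% at 5 µM, limit read from the data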
CYP2C19 act: cytochrome P450 2C19 (human) activation | recombinant CYP2C19, luciferin-H EGE luminescence; active compounds read high; 0 = fully inhibited enzyme, 1 = untreated enzyme | 96,000 tested, under 10 active | AID 1025 | activation factor at 5 µM;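 active = activation factor of at least 2 at 5 µM in the primary screen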;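 also: 0 = wells with 2.5 mM tranylcypromine and 1 = vehicle-only wells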
CYP2C19 inhib: blocks human cytochrome P450 2C19; 21% of 96,000 active; CYP2C19 Supersomes, luciferin-H EGE luminescence, 30 min; AID 778; inhibition, % at 5 µM;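 active = CYP2C19 inhibition above a set limit at 5 µM in the primary screen, cut at about 50% in these data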;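 also: plate controls were negative control wells for no effect and 2.5 mM tranylcypromine positive control for full effect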
* hit, by the source's call. Most compounds without a hit are left out; they make up all but 27% or so of the library.

COc1ccccc1S(=O)(=O)Cc1ccc(C(=O)NCc2cccs2)o1 was read as Cav32 inh -0.245, CYP2C9 activ 0.9, CYP2C9 inhib 6.0, CYP2C19 act 0.9 and CYP2C19 inhib 6.8.
Screening O=c1c2c(nc(NCCO)n1CC1CCCCC1)-c1ccccc1CC21CCCC1 returned Cav32 inh -2.74, CYP2C9 activ 0, CYP2C9 inhib 100.3*, CYP2C19 act 0.1 and CYP2C19 inhib 93.3*.
`O=C1C2ON(c3ccccc3)C(c3cccnc3)C2C(=O)N1Cc1ccccc1` (stereo not drawn) gave Cav32 inh -0.954, CYP2C9 activ 0.1, CYP2C9 inhib 88.0*, CYP2C19 act 0 and CYP2C19 inhib 100.4*.
For CN(C)/C=N/c1sc2c(c1C#N)CC(C)(C)NC2(C)C the results were Cav32 inh -0.142.
COc1ccc(Nc2ncnc3sc(-c4ccccc4)cc23)cc1 was read as Cav32 inh -0.0944, CYP2C9 activ 1.1, CYP2C9 inhib -8.9, CYP2C19 act 1.1 and CYP2C19 inhib -14.8.
Screening CCCC(c1nnnn1C(C)(C)CC)N1CCN(C2CCCC2)CC1 (stereo not drawn) returned Cav32 inh -0.622, CYP2C9 activ 0.6, CYP2C9 inhib 35.1, CYP2C19 act 0.4 and CYP2C19 inhib 59.8*.
COc1cccc(NC(=O)CSCc2n[nH]c(=O)[nH]2)c1 was read as Cav32 inh 0.993, CYP2C9 activ 1, CYP2C9 inhib -3.0, CYP2C19 act 1.1 and CYP2C19 inhib -6.1.
Screening CCOC(=O)CSC(CC)C(=O)Nc1nnc(CC)s1 (stereo not drawn) returned Cav32 inh 0.713, CYP2C9 activ 0.6, CYP2C9 inhib 42.2, CYP2C19 act 1 and CYP2C19 inhib -3.9.
`Cc1cc(C)cc(N(CC(=O)N2CCn3c2nc2ccccc23)S(=O)(=O)c2c(C)noc2C)c1` gave Cav32 inh -5.63*, CYP2C9 activ 0.5, CYP2C9 inhib 48.4, CYP2C19 act 0.8 and CYP2C19 inhib 24.2.
For O=C(Cn1nc(-c2ccc(Cl)cc2)c2ccccc2c1=O)Nc1cccnc1 the results were Cav32 inh -2.33, CYP2C9 activ 0.4, CYP2C9 inhib 59.2*, CYP2C19 act 1 and CYP2C19 inhib 1.9.
CCCCN(Cc1ccccc1)S(=O)(=O)c1ccc2[nH]c(=O)oc2c1 was read as Cav32 inh -1.09, CYP2C9 activ 0.8, CYP2C9 inhib 15.8, CYP2C19 act 0.2 and CYP2C19 inhib 75.6*.
Screening CN(C)c1cc[n+](Cc2c(Cl)cccc2Cl)cc1 returned Cav32 inh 0.00722.
`Cc1cc(C)n(-c2nc3ccccc3c(=O)n2OCC(=O)N(C)C)n1` gave Cav32 inh 1.75, CYP2C9 activ 1.1, CYP2C9 inhib -9.9, CYP2C19 act 1 and CYP2C19 inhib -1.5.
`Cc1ccc(-c2csc(=S)n2CC(=O)OCC(=O)NCc2ccc(F)cc2)cc1` gave Cav32 inh -2.73, CYP2C9 activ 0.1, CYP2C9 inhib 87.1*, CYP2C19 act 0.2 and CYP2C19 inhib 79.5*.
For O=C(CSc1nnc2scc(-c3ccccc3)n12)N1CCN(Cc2ccccc2)CC1 the results were Cav32 inh -1.28, CYP2C9 activ 0.5, CYP2C9 inhib 48.9, CYP2C19 act 0.6 and CYP2C19 inhib 40.6.
For O=C(COC(=O)c1ccc(S(=O)(=O)N2CCCC2)cc1)NCc1ccc(Cl)cc1 the results were Cav32 inh -2.64, CYP2C9 activ 0.5, CYP2C9 inhib 54.0*, CYP2C19 act 0.6 and CYP2C19 inhib 45.0.
Screening CC(=O)/C(=C/Nc1ccc(Oc2ccccc2)cc1)c1ccccc1 returned Cav32 inh -0.29, CYP2C9 activ 0.1, CYP2C9 inhib 89.2*, CYP2C19 act 0.3 and CYP2C19 inhib 67.9*.
`Cc1ccccc1CS(=O)(=O)c1nnc([C@H](CC(C)C)NC(=O)OC(C)(C)C)o1` gave Cav32 inh -1.09, CYP2C9 activ 0.2, CYP2C9 inhib 75.8*, CYP2C19 act 0.7 and CYP2C19 inhib 29.1.
For O=S(=O)(c1ccc2ccccc2c1)N(CC(O)CN1CCOCC1)c1ccccc1 (stereo not drawn) the results were Cav32 inh 0.101, CYP2C9 activ 0.8, CYP2C9 inhib 20.2, CYP2C19 act 0.9 and CYP2C19 inhib 11.3.
CCOC(=O)c1ccc(NC(=O)CCS(=O)(=O)c2ccc(Br)s2)cc1 was read as Cav32 inh -0.721, CYP2C9 activ 0.5, CYP2C9 inhib 51.3*, CYP2C19 act 0.7 and CYP2C19 inhib 29.4.
For CCN(CC)S(=O)(=O)c1cc(-c2nnc(-c3ccc(Br)cc3)o2)ccc1Cl the results were Cav32 inh -2.53, CYP2C9 activ 0.4, CYP2C9 inhib 60.4*, CYP2C19 act 0.7 and CYP2C19 inhib 34.1.
CC(Sc1nncn1C)C(=O)Nc1nnc(-c2ccccc2)s1 (stereo not drawn) was read as Cav32 inh 0.85, CYP2C9 activ 0.5, CYP2C9 inhib 51.2*, CYP2C19 act 0.9 and CYP2C19 inhib 11.7.
Cc1c(Cc2ccc3c(c2)OCO3)sc(NC(=O)C(C)(C)C)c1C#N was read as Cav32 inh 0.0325, CYP2C9 activ 0.9, CYP2C9 inhib 8.6, CYP2C19 act 1.1 and CYP2C19 inhib -7.8.
Screening CCc1nc(OCC(=O)c2ccccc2)c(C#N)c2c1COC(C)(C)C2 returned Cav32 inh 0.113, CYP2C9 activ 0.7, CYP2C9 inhib 27.7, CYP2C19 act 0.5 and CYP2C19 inhib 46.8.
COC(=O)c1c(C)oc2ccc(N(C(=O)c3ccncc3)S(=O)(=O)c3ccc(C)cc3)cc12 was read as Cav32 inh -2.97, CYP2C9 activ 0, CYP2C9 inhib 98.5*, CYP2C19 act 0 and CYP2C19 inhib 100.0*.
Screening Cc1cc(C(=O)CSc2nnc(-c3ccccc3)n2Cc2ccc3c(c2)OCO3)c(C)n1C returned Cav32 inh -0.0459, CYP2C9 activ 1.1, CYP2C9 inhib -7.5, CYP2C19 act 0.9 and CYP2C19 inhib 13.0.
`CCOC(=O)COc1ccc2c3c(c(=O)oc2c1C)CCC3` gave Cav32 inh -0.00662, CYP2C9 activ 0.2, CYP2C9 inhib 78.8*, CYP2C19 act 0.4 and CYP2C19 inhib 64.8*.
Screening CCOc1ccc(/C=N/n2cnnc2)cc1 returned Cav32 inh 0.492, CYP2C9 activ 0.6, CYP2C9 inhib 43.3, CYP2C19 act 0.2 and CYP2C19 inhib 81.7*.
Screening CCOC(=O)C1=NNC(C(=O)c2ccc(OC)cc2)C1c1ccccc1 (stereo not drawn) returned Cav32 inh -0.63, CYP2C9 activ 0.5, CYP2C9 inhib 52.2*, CYP2C19 act 0.6 and CYP2C19 inhib 37.7.
For Cc1cccc(Nc2ccccc2C(=O)OCC(=O)N(C)C2CCS(=O)(=O)C2)c1C (stereo not drawn) the results were Cav32 inh -3.38*, CYP2C9 activ 1.1, CYP2C9 inhib -13.3, CYP2C19 act 1 and CYP2C19 inhib -4.6.
For O=C(O)c1nn(-c2ccccc2)ccc1=O the results were Cav32 inh 0.482, CYP2C9 activ 1, CYP2C9 inhib 1.2, CYP2C19 act 1 and CYP2C19 inhib -2.1.
`CC(=O)c1ccc(OCCCC(=O)N2CCN(S(=O)(=O)c3cccs3)CC2)cc1` gave Cav32 inh 0.861, CYP2C9 activ 0.6, CYP2C9 inhib 42.3, CYP2C19 act 0.9 and CYP2C19 inhib 14.8.
